# Reference: PubChem BioAssay (Tox21)
# Unmarked numbers belong to inactive results. Results filed as inconclusive are left out. Where a call stands in place of a potency, no number is given. Calls of active or inactive are those of the source. Unless noted, the call rests on the fitted dose curve.
# Experiments:
# [1] = Nuclear factor erythroid 2-related factor 2/antioxidant responsive element (Nrf2/ARE) small molecule agonists: qHTS cell viability counter screen in human keratinocytes (AID 1919968; active means well fitted curve in the direction sought with a large enough effect in the repeat runs; an effect the other way counts as inactive or inconclusive; further: nearly all actives have a fitted effect of over 55% in size; further: potency means the concentration at half of the fitted maximal effect)
# Summary of the method: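 Viability counter-screen: KeratinoSens reporter cells, DMSO-delivered compounds, 23 h at 37 C, CellTiter-Fluor fluorescence.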
# [2] = Nuclear factor erythroid 2-related factor 2/antioxidant responsive element (Nrf2/ARE) small molecule agonists: luciferase reporter gene qHTS assay in human keratinocytes (AID 1919969); further: nearly all actives have a fitted effect of over 35% in size; further: potency means the concentration at half of the fitted maximal effect
# [3] = target: Gonadotropin-releasing hormone receptor (Homo sapiens) (UniProt P30968); experiment: Human gonadotropin-releasing hormone receptor (GnRHR) small molecule agonists, calcium flux assay in GnRHR-HEK293 cells (AID 1920063); further: nearly all actives have a fitted effect of over 35% in size
# Sequence of Gonadotropin-releasing hormone receptor (Homo sapiens) (P30968 whole entry, looked up): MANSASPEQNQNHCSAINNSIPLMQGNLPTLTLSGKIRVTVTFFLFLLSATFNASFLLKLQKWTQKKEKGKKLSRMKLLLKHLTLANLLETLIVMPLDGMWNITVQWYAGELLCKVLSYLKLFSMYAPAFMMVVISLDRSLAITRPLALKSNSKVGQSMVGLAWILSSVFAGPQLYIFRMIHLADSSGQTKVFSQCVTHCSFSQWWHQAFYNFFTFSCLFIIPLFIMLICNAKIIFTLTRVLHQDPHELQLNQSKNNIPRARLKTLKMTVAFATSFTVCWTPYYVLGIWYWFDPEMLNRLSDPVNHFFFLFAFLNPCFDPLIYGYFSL
# Summary of the method: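 Tox21-format agonist screen using human GnRHR-expressing HEK293 cells and a fluorescent calcium dye; kinetic 3-min fluorescence reading after compound addition, 15-point concentration series run in triplicate.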
# [4] = target: KiSS-1 receptor (Homo sapiens) (UniProt Q969F8); experiment: Human kisspeptin (KISS1R) small molecule agonists, calcium flux assay in KISS1R-HEK293 cells (AID 1920064; active means well fitted curve in the direction sought with a large enough effect in the repeat runs; an effect the other way counts as inactive or inconclusive)
# Sequence of KiSS-1 receptor (Homo sapiens) (Q969F8 whole entry, looked up): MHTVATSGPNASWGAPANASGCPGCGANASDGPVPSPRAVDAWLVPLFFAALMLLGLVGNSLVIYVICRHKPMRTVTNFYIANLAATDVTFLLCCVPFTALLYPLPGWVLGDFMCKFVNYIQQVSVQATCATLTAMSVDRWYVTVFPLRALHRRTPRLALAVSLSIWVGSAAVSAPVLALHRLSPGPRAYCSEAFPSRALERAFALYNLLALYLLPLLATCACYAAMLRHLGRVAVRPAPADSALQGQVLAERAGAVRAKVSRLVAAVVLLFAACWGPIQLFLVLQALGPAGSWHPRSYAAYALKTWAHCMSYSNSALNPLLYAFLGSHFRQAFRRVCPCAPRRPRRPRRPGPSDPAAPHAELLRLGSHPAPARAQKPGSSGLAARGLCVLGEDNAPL
# Summary of the method: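 Intracellular calcium mobilization in KISS1R-HEK293 cells was recorded by fluorescence (Ex/Em 480/540) for 3 min following compound addition to cells pre-loaded 1 h with calcium dye.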
# [5] = p53 small molecule agonists, cell-based qHTS assay with human liver microsomes: qHTS cell viability counter screen (AID 1963579); further: nearly all actives have a fitted effect of over 45% in size
# Summary of the method: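 Cells carrying the p53 response-element beta-lactamase reporter are treated for 16 h at 37 C with test compounds in the presence of human liver microsomes and NADPH (both 0.5 mg/mL final); ATP-based CellTiter-Glo luminescence then reports viability.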
# [6] = p53 small molecule agonists, cell-based qHTS assay: qHTS cell viability counter screen (AID 1963581); further: nearly all actives have a fitted effect of over 45% in size
# Summary of the method: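 Compounds are pinned onto HCT-116 p53RE-bla cells and left 16 h at 37 C. Following the reporter FRET read, ATP is quantified by CellTiter-Glo luminescence after 30 min at room temperature.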
# [7] = target: 5-hydroxytryptamine receptor 2A (Homo sapiens) (UniProt P28223); experiment: 5-hydroxytryptamine receptor 2A (HTR2A) small molecule antagonists, cell-based qHTS assay (AID 1963586); further: nearly all actives have a fitted effect of over 45% in size
# Sequence of 5-hydroxytryptamine receptor 2A (Homo sapiens) (P28223 whole entry, looked up): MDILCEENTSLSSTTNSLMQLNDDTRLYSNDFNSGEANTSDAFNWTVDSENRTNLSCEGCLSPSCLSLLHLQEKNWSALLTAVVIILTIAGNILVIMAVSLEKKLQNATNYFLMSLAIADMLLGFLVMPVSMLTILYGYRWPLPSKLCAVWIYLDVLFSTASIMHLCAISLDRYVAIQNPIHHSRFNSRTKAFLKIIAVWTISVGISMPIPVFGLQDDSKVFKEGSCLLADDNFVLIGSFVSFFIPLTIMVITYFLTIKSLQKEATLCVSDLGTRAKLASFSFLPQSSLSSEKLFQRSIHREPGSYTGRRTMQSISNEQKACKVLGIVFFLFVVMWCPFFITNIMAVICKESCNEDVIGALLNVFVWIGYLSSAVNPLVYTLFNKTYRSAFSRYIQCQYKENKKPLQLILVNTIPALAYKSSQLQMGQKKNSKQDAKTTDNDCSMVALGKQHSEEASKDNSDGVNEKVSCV
# Summary of the method: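 Antagonist-mode intracellular calcium assay: DOI (4 nM) added after 5 min compound pre-incubation at room temperature to dye-loaded HTR2A-CHO cells. Fluorescence followed for 3 min, sampled every second.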
# [8] = target: Muscarinic acetylcholine receptor M1 (Homo sapiens) (UniProt P11229); experiment: Cholinergic receptor muscarinic 1 (CHRM1) small molecule antagonists, cell-based qHTS assay (AID 1963588); further: nearly all actives have a fitted effect of over 40% in size
# Sequence of Muscarinic acetylcholine receptor M1 (Homo sapiens) (P11229 whole entry, looked up): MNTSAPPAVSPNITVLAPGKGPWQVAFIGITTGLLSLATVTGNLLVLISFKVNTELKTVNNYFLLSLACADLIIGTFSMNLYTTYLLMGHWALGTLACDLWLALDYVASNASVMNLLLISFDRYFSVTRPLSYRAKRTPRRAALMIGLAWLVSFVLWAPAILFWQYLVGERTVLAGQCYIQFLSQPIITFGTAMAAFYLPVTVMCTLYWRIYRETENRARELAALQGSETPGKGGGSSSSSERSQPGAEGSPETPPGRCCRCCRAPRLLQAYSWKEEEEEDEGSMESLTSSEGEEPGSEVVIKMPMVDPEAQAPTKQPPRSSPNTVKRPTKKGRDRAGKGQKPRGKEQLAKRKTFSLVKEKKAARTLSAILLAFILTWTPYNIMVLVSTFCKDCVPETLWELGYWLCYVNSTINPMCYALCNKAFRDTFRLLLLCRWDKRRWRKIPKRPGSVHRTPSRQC
# Summary of the method: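 CHRM1-CHO calcium-flux assay, antagonist mode. Cells were seeded 18 h, dye-loaded 1 h at 37 C and given compound for 5 min at RT, then acetylcholine was added at 50nM. FDSS fluorescence was read 3 min; 15 concentrations, three runs.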
# [9] = target: Muscarinic acetylcholine receptor M1 (Homo sapiens) (UniProt P11229); experiment: Cholinergic receptor muscarinic 1 (CHRM1) small molecule agonists, cell-based qHTS assay (AID 1963589); further: nearly all actives have a fitted effect of over 35% in size
# Summary of the method: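 Stable CHRM1-CHO cells (human receptor) were incubated 18 h, dye-loaded for 1 h at 37 C and exposed to test compounds for agonist activity, with calcium-dependent fluorescence followed kinetically.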
# [10] = cAMP Responsive Elements (CRE) small molecule agonists, cell-based qHTS assay (AID 1963590)
# Summary of the method: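 FRET-based beta-lactamase readout (LiveBLAzer B/G, 2 h RT) quantified CRE activation in HEK 293T CRE-bla cells after 3 h treatment with DMSO-dissolved compounds.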
# [11] = cAMP Responsive Elements (CRE) small molecule antagonists, cell-based qHTS assay (AID 1963591; active means well fitted inhibition curve with a large enough effect in the signal ratio in the repeat runs, not every such curve was filed as active; the % refers to the signal ratio)
# Summary of the method: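 qHTS in CRE-bla HEK 293T cells: compound in DMSO, then 0.25 uM NKH477 (final), 3 h at 37 °C/5% CO2; beta-lactamase FRET read-out after 2 h substrate incubation.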
# [12] = target: Beta-2 adrenergic receptor (Homo sapiens) (UniProt P07550); experiment: Adrenergic beta2 receptor (ADRB2) small molecule antagonists, cell-based qHTS assay (AID 1963592); further: series mostly up to about 92 µM; nearly all actives have a fitted effect of over 50% in size
# Sequence of Beta-2 adrenergic receptor (Homo sapiens) (P07550 whole entry, looked up): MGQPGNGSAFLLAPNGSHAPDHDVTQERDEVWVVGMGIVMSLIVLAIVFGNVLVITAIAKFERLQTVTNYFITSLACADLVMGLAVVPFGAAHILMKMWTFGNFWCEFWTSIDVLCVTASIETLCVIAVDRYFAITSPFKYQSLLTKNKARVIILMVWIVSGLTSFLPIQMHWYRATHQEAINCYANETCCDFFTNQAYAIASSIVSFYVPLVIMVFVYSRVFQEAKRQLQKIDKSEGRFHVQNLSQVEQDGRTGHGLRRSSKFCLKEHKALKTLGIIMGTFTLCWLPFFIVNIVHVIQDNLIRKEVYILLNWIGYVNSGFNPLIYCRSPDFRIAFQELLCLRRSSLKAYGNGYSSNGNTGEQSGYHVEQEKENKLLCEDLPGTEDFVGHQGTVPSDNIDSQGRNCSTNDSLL
# Summary of the method: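 Cells (CHO, stable ADRB2 overexpression) incubated 18-20hr at 37C; compounds added from DMSO; agonist mix (1nM isoproterenol, 100uM IBMX, 25uM Ro-20-1724) added; 0.5hr RT; d2-cAMP and anti-cAMP-cryptate added; 1hr RT; 665/615 nm read.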
# [13] = target: D(2) dopamine receptor (Homo sapiens) (UniProt P14416); experiment: Dopamine D2 receptor (DRD2) small molecule agonists, cell-based qHTS assay (AID 1963594); further: nearly all actives have a fitted effect of over 35% in size
# Sequence of D(2) dopamine receptor (Homo sapiens) (P14416 whole entry, looked up): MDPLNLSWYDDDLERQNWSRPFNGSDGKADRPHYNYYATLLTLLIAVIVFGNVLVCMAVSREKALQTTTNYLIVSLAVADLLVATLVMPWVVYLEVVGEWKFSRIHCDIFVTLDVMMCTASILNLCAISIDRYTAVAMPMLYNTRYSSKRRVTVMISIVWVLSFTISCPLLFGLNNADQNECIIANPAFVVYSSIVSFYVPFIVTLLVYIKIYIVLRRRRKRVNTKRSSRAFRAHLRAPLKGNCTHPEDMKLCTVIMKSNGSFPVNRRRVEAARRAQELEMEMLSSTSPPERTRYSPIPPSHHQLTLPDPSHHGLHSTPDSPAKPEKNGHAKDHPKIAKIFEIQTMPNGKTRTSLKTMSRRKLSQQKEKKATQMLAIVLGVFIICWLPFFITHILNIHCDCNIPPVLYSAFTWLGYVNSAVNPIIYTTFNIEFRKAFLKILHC
# Summary of the method: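 cAMP accumulation in DRD2-HEK293 cells measured by HTRF after 1 h detection; compounds added 10 min before NKH477 (200nM […]) forskolin-analogue stimulation, 30 min at room temperature, with Ro20-1724 present at 0.1 mM final.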
# [14] = target: D(2) dopamine receptor (Homo sapiens) (UniProt P14416); experiment: Dopamine D2 receptor (DRD2) small molecule antagonists, cell-based qHTS assay (AID 1963595; active means well fitted inhibition curve with a large enough effect in the signal ratio in the repeat runs, with a control signal flat; the % refers to the signal ratio)
# Summary of the method: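 DRD2-HEK293; 0.1 mM Ro20-1724; cpd 10 min RT; NKH477 200 nM + quinpirole 12 nM, 30 min RT; HTRF cAMP (cAMP-d2/anti-cAMP cryptate), 665/620 nm ratio after 1 h.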
# [15] = p53 small molecule agonists, cell-based qHTS assay with rat liver microsomes: qHTS cell viability counter screen (AID 1963580); further: nearly all actives have a fitted effect of over 45% in size
# Summary of the method: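 Intracellular ATP, by CellTiter-Glo luminescence, defines viability. HCT-116 p53RE-bla cells, 4,000 per well, were compound-treated in the presence of rat liver microsomes and NADPH for 16 h at 37 C.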
# [16] = target: 5-hydroxytryptamine receptor 2A (Homo sapiens) (UniProt P28223); experiment: 5-hydroxytryptamine receptor 2A (HTR2A) small molecule agonists, cell-based qHTS assay (AID 1963587); further: nearly all actives have a fitted effect of over 30% in size
# Summary of the method: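 Kinetic calcium-flux fluorescence (2 min, 1 sec intervals) after compound addition in agonist mode. HTR2A-CHO cells were cultured 18 h, then dye-loaded 1 h at 37 C.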
# [17] = target: Beta-2 adrenergic receptor (Homo sapiens) (UniProt P07550); experiment: Adrenergic beta2 receptor (ADRB2) small molecule agonists, cell-based qHTS assay (AID 1963593);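 further: CHO cells stably overexpressing human ADRB2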
# Summary of the method: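 CHO cells stably over-expressing ADRB2 were plated overnight at 37C, then dosed with compounds plus a stimulation mix containing 100uM IBMX and 25uM Ro-20-1724 for 0.5hr at room temperature. cAMP was measured by HTRF competition, 1hr.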
# [18] = p53 small molecule agonists, cell-based qHTS assay (AID 1963582; active means well fitted activation curve with a large enough effect in the signal ratio in the repeat runs, not every such curve was filed as active; the % refers to the signal ratio; further: potency means the concentration at half of the fitted maximal effect)
# Summary of the method: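 Agonist activity was scored from beta-lactamase FRET fluorescence in p53RE-bla cells treated 16 h at 37 C with compounds in DMSO, substrate incubation being 2 h at room temperature.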
# [19] = p53 small molecule agonists, cell-based qHTS assay with rat liver microsomes (AID 1963578)
# Summary of the method: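 Read-out is beta-lactamase reporter fluorescence (LiveBLAzer, 2 h, room temperature, dark) in p53RE-bla cells treated 16 h at 37 C with compound, rat liver microsomes and NADPH, both 0.5 mg/mL final.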
smiles,measurement,setting,value
Cc1ccc(C(=O)O)cc1[N+](=O)[O-],Potency,[1],inactive
same,Potency,[2],inactive
same,Potency,[3],inactive
same,Potency,[4],inactive
same,Potency,[5],inactive
same,Potency,[6],inactive
same,Potency,[7],inactive
same,Potency,[8],inactive
same,Potency,[9],inactive
same,Potency,[10],inactive
same,Potency,[11],inactive
same,Potency,[12],inactive
same,Potency,[13],inactive
same,Potency,[14],inactive
CC(C)=CC=O,Potency,[1],inactive
same,Potency,[2],inactive
same,Potency,[3],inactive
same,Potency,[4],inactive
same,Potency,[5],inactive
same,Potency,[15],inactive
same,Potency,[7],inactive
same,Potency,[16],inactive
same,Potency,[8],inactive
same,Potency,[10],inactive
same,Potency,[12],inactive
same,Potency,[17],inactive
same,Potency,[14],inactive
CCCCCCNC(=O)n1cc(F)c(=O)[nH]c1=O,Potency,[1],inactive
same,Potency,[2],inactive
same,Potency,[3],inactive
same,Potency,[4],inactive
same,Potency,[5],inactive
same,Potency,[15],inactive
same,Potency,[18],5 µM (active)
same,Potency,[10],inactive
same,Potency,[11],inactive
same,Potency,[12],inactive
same,Potency,[17],inactive
same,Potency,[13],inactive
same,Potency,[14],inactive
Nc1nc2ccc(OC(F)(F)F)cc2s1,Potency,[1],inactive
same,Potency,[2],inactive
same,Potency,[3],inactive
same,Potency,[4],inactive
same,Potency,[19],inactive
same,Potency,[15],inactive
same,Potency,[6],inactive
same,Potency,[10],inactive
same,Potency,[12],inactive
same,Potency,[14],inactive
C[C@H](CCC(=O)O)[C@H]1CC[C@H]2[C@@H]3C(=O)C[C@@H]4CC(=O)CC[C@]4(C)[C@H]3CC(=O)[C@]12C,Potency,[1],inactive
same,Potency,[2],inactive
same,Potency,[3],inactive
same,Potency,[4],inactive
same,Potency,[5],inactive
same,Potency,[15],inactive
same,Potency,[7],inactive
same,Potency,[16],inactive
same,Potency,[8],inactive
same,Potency,[9],inactive
same,Potency,[12],inactive
same,Potency,[17],inactive
same,Potency,[13],inactive
same,Potency,[14],inactive
O=[N+]([O-])c1ccc(O)cc1C(F)(F)F,Potency,[1],30.6 µM (active)
same,Potency,[2],68.6 µM (active)
same,Potency,[3],inactive
same,Potency,[4],inactive
same,Potency,[19],inactive
same,Potency,[15],inactive
same,Potency,[6],inactive
same,Potency,[7],inactive
same,Potency,[16],inactive
same,Potency,[8],inactive
same,Potency,[9],inactive
same,Potency,[11],inactive
same,Potency,[12],inactive
same,Potency,[13],inactive
same,Potency,[14],inactive
O=C1CCCCCO1,Potency,[1],inactive
same,Potency,[2],inactive
same,Potency,[3],inactive
same,Potency,[4],inactive
same,Potency,[5],inactive
same,Potency,[15],inactive
same,Potency,[7],inactive
same,Potency,[16],inactive
same,Potency,[9],inactive
same,Potency,[10],inactive
same,Potency,[12],inactive
same,Potency,[13],inactive
same,Potency,[14],inactive
C[C@@H]1CN(c2c(F)c(F)c3c(=O)c(C(=O)O)cn(C4CC4)c3c2F)C[C@H](C)N1,"activity change, negative = cytotoxicity",[1],-4.39% [at 19 µM]
same,"activity, positive = activation",[2],2.76% [at 19 µM]
same,activity change,[3],"0.18% [at 11.8 µM, active compounds read high]"
same,activation,[4],-0.0587% [at 15.8 µM]
same,"activity change, negative = cytotoxicity",[5],0.644% [at 13.5 µM]
same,"activity change, negative = cytotoxicity",[15],9.6% [at 13.5 µM]
same,"activity change, negative = cytotoxicity",[6],-8.27% [at 13.5 µM]
same,"activity, negative = inhibition",[7],0.835% [at 12.7 µM]
same,activation,[16],-2.83% [at 15.9 µM]
same,"activity, negative = inhibition",[8],7.07% [at 12.6 µM]
same,activation,[9],-1.01% [at 15.8 µM]
same,activation,[10],-2.17% [at 19 µM]
same,"activity change, negative = inhibition",[12],-4.7% [at 19 µM]
same,activation,[13],18.6% [at 19 µM]
same,"activity change, negative = inhibition",[14],-0.82% [at 18.9 µM]
CCOc1ccc(NC(N)=O)cc1,Potency,[1],inactive
same,Potency,[2],inactive
same,Potency,[3],inactive
same,Potency,[4],inactive
same,Potency,[5],inactive
same,Potency,[15],inactive
same,Potency,[6],inactive
same,Potency,[7],inactive
same,Potency,[16],inactive
same,Potency,[8],inactive
same,Potency,[9],inactive
same,Potency,[10],inactive
same,Potency,[11],inactive
same,Potency,[12],inactive
same,Potency,[13],inactive
same,Potency,[14],inactive
